“And” between values parts separate entries of the source, which are not always exact repeats. Equal values may be shown once. Out of some 5,500 compounds screened, about 2,000 (36%) were called active. Roughly 18% stayed inconclusive and do not appear here. Cut-off read from the data, not from the text of the source: active = normalized growth mostly below about 0.91 (no sharp cut-off); inconclusive = no clear call, values can overlap the other calls; inactive = mostly above about 0.92. Some of the results follow.
Assay: chemical genetic growth profiling, strain panel (AID 1159580);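 note: tested at 20 µM; growth read once vehicle control cultures reached saturation at 30 °C; 1 = growth at the plate median or of vehicle wells; lower values mean less growth of the strain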
Conditions: growth OD

Measured: normalized growth

Cc1c(NC(C)C)c(=O)n(-c2ccccc2)n1C
inactive: S. cerevisiae deletion strains, locus YAL013W, strain DEP1, hits give low values 1 | S. cerevisiae deletion strains, locus YBR021W, strain FUR4, hits give low values 0.994 | S. cerevisiae deletion strains, locus YBR229C, strain ROT2, hits give low values 0.989 | S. cerevisiae deletion strains, locus YCL029C, strain bik1, hits give low values 0.983 | S. cerevisiae deletion strains, locus YDL035C, strain GPR1, hits give low values 1.02 | S. cerevisiae deletion strains, locus YDL074C, strain BRE1, hits give low values 0.987 | S. cerevisiae deletion strains, locus YDL101C, strain DUN1, hits give low values 0.985 | S. cerevisiae deletion strains, locus YDL134C, strain PPH21, hits give low values 0.996 | S. cerevisiae deletion strains, locus YDL185W, strain tfp1, hits give low values 0.984 | S. cerevisiae deletion strains, locus YDL192W, strain arf1, hits give low values 0.995 | S. cerevisiae deletion strains, locus YDR101C, strain arx1, hits give low values 0.984 | S. cerevisiae deletion strains, locus YDR150W, strain NUM1, hits give low values 1 | S. cerevisiae deletion strains, locus YDR162C, strain NBP2, hits give low values 1.01 | S. cerevisiae deletion strains, locus YDR318W, strain mcm21, hits give low values 0.98 | S. cerevisiae deletion strains, locus YDR388W, hits give low values 0.974 | S. cerevisiae deletion strains, locus YDR502C, strain sam2, hits give low values 1 | S. cerevisiae deletion strains, locus YEL061C, strain CIN8, hits give low values 1 | S. cerevisiae deletion strains, locus YER110C, hits give low values 0.984 | S. cerevisiae deletion strains, locus YER155C, strain BEM2, hits give low values 0.99 | S. cerevisiae deletion strains, locus YER167W, strain BCK2, hits give low values 1 | S. cerevisiae deletion strains, locus YGL078C, strain dbp3, hits give low values 0.995 | S. cerevisiae deletion strains, locus YGL086W, strain mad1, hits give low values 1 | S. cerevisiae deletion strains, locus YGL248W, strain PDE1, hits give low values 1 | S. cerevisiae deletion strains, locus YGR078C, strain PAC10, hits give low values 0.987 | S. cerevisiae deletion strains, locus YGR135W, strain pre9, hits give low values 0.983 | S. cerevisiae deletion strains, locus YGR229C, strain SMI1, hits give low values 0.998 | S. cerevisiae deletion strains, locus YGR252W, strain gcn5, hits give low values 1.09 | S. cerevisiae deletion strains, locus YHR030C, strain SLT2, hits give low values 0.998 and 1.03 | S. cerevisiae deletion strains, locus YHR079C, strain IRE1 (second series), hits give low values 0.98 | S. cerevisiae deletion strains, locus YHR079C, strain IRE1, hits give low values 1.03 | S. cerevisiae deletion strains, locus YHR094C, strain hxt1, hits give low values 0.98 | S. cerevisiae deletion strains, locus YHR129C, strain ARP1, hits give low values 0.991 | S. cerevisiae deletion strains, locus YHR200W, strain rpn10, hits give low values 0.981 | S. cerevisiae deletion strains, locus YIL066C, strain RNR3, hits give low values 0.998 | S. cerevisiae deletion strains, locus YIL073C, strain SPO22, hits give low values 1 | S. cerevisiae deletion strains, locus YIL125W, strain kgd1, hits give low values 0.99 | S. cerevisiae deletion strains, locus YIR030C, strain dcg1, hits give low values 0.986 | S. cerevisiae deletion strains, locus YJL095W, strain BCK1, hits give low values 0.99 and 1.03 | S. cerevisiae deletion strains, locus YJL134W, strain LCB3, hits give low values 0.998 | S. cerevisiae deletion strains, locus YJL168C, strain set2, hits give low values 0.98 | S. cerevisiae deletion strains, locus YJL187C, strain SWE1 (second series), hits give low values 0.984 | S. cerevisiae deletion strains, locus YJR043C, strain POL32, hits give low values 1 | S. cerevisiae deletion strains, locus YJR066W, strain TOR1, hits give low values 0.962 | S. cerevisiae deletion strains, locus YJR075W, strain HOC1, hits give low values 0.994 | S. cerevisiae deletion strains, locus YKL009W, strain mrt4, hits give low values 0.999 | S. cerevisiae deletion strains, locus YKL068W, hits give low values 0.989 | S. cerevisiae deletion strains, locus YKL085W, strain MDH1 (second series), hits give low values 1 | S. cerevisiae deletion strains, locus YKL085W, strain MDH1, hits give low values 1 | S. cerevisiae deletion strains, locus YKL190W, strain CNB1, hits give low values 1 | S. cerevisiae deletion strains, locus YKR001C, strain vps1, hits give low values 0.992 | S. cerevisiae deletion strains, locus YLR039C, strain RIC1, hits give low values 1.05 | S. cerevisiae deletion strains, locus YLR058C, strain SHM2, hits give low values 0.988 | S. cerevisiae deletion strains, locus YLR102C, strain apc9, hits give low values 0.98 | S. cerevisiae deletion strains, locus YLR113W, strain HOG1, hits give low values 1.05 | S. cerevisiae deletion strains, locus YLR262C, strain YPT6, hits give low values 1.01 | S. cerevisiae deletion strains, locus YLR268W, strain sec22, hits give low values 0.925 | S. cerevisiae deletion strains, locus YLR330W, strain CHS5, hits give low values 1.01 | S. cerevisiae deletion strains, locus YLR342W, strain FKS1 (second series), hits give low values 1.04 | S. cerevisiae deletion strains, locus YLR371W, strain rom2, hits give low values 0.974 | S. cerevisiae deletion strains, locus YLR418C, strain cdc73, hits give low values 0.957 | S. cerevisiae deletion strains, locus YML016C, strain PPZ1, hits give low values 0.988 | S. cerevisiae deletion strains, locus YML032C, strain rad52, hits give low values 0.964 | S. cerevisiae deletion strains, locus YML124C, strain tub3, hits give low values 0.985 | S. cerevisiae deletion strains, locus YMR078C, strain ctf18, hits give low values 0.989 | S. cerevisiae deletion strains, locus YMR223W, strain ubp8, hits give low values 1.01 | S. cerevisiae deletion strains, locus YMR263W, strain SAP30, hits give low values 1 | S. cerevisiae deletion strains, locus YMR307W, strain GAS1, hits give low values 0.978 | S. cerevisiae deletion strains, locus YNL067W, strain RPL9B, hits give low values 0.986 | S. cerevisiae deletion strains, locus YNL128W, strain TEP1, hits give low values 1 | S. cerevisiae deletion strains, locus YNL153C, strain GIM3, hits give low values 0.986 | S. cerevisiae deletion strains, locus YNL183C, strain NPR1, hits give low values 0.974 | S. cerevisiae deletion strains, locus YNL233W, strain BNI4, hits give low values 0.986 | S. cerevisiae deletion strains, locus YNL250W, strain rad50, hits give low values 0.977 | S. cerevisiae deletion strains, locus YNL271C, strain bni1, hits give low values 0.986 | S. cerevisiae deletion strains, locus YNL298W, strain CLA4, hits give low values 0.971 | S. cerevisiae deletion strains, locus YNL307C, strain MCK1, hits give low values 0.982 | S. cerevisiae deletion strains, locus YNL322C, strain KRE1, hits give low values 0.993 | S. cerevisiae deletion strains, locus YNR052C, strain pop2, hits give low values 0.991 | S. cerevisiae deletion strains, locus YOL006C, strain TOP1, hits give low values 0.927 | S. cerevisiae deletion strains, locus YOL012C, strain htz1 1.17 | S. cerevisiae deletion strains, locus YOL147C, strain pex11, hits give low values 0.991 | S. cerevisiae deletion strains, locus YOR061W, strain CKA2, hits give low values 0.997 | S. cerevisiae deletion strains, locus YOR069W, strain VPS5, hits give low values 0.988 | S. cerevisiae deletion strains, locus YOR136W, strain idh2, hits give low values 0.971 | S. cerevisiae deletion strains, locus YOR144C, strain elg1, hits give low values 0.97 | S. cerevisiae deletion strains, locus YOR184W, strain ser1, hits give low values 0.985 | S. cerevisiae deletion strains, locus YOR231W, strain MKK1, hits give low values 1.04 | S. cerevisiae deletion strains, locus YOR316C, strain cot1, hits give low values 0.982 | S. cerevisiae deletion strains, locus YPL055C, strain LGE1, hits give low values 1.01 | S. cerevisiae deletion strains, locus YPL241C, strain CIN2, hits give low values 1 | S. cerevisiae deletion strains, locus YPL256C, strain CLN2, hits give low values 1.09 | S. cerevisiae deletion strains, locus YPR119W, strain clb2, hits give low values 0.982 | S. cerevisiae deletion strains, locus YPR141C, strain kar3, hits give low values 0.975 | S. cerevisiae deletion strains, locus YPR163C, strain tif3, hits give low values 0.982 | S. cerevisiae deletion strains, locus YPR167C, strain met16, hits give low values 0.971 | S. cerevisiae deletion strains, strain wtn01, hits give low values 0.971 | S. cerevisiae strains, strain wild type, hits give low values 0.995

From PubChem BioAssay AID1159580 (chemical genetic matrix, 2015)
